“And” between values parts separate entries of the source, which are not always exact repeats. Equal values may be shown once. About 83,000 compounds went through this panel and 20% of them were active in at least one assay; those are over-represented in the sample as a whole.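 Plates (96-well) were seeded with cells, treated with compound at one concentration, and incubated for 48 hours before percent growth was determined.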 The source made the active and inactive calls. Rule for the calls: active = growth percent below 10; inactive = the rest.

Holding throughout (experiment): NCI-60 one-dose screen, 48 h (100 = growth as untreated, 0 = no growth, -100 = all killed)
The subject of one test is HCT-15 colon. The conditions noted are these: 10 µM.
The subject of a further test is HT29 colon. The conditions noted are these: 10 µM.
The next test has as its system SNB-75 CNS. Conditions: 10 µM.
The subject of another test is SNB-19 CNS. Conditions: 10 µM.
The subject of a further test is U251 CNS. Conditions: 10 µM.
The next test has as its system PC-3 prostate. The conditions noted are these: 10 µM.
The next test concerns SK-MEL-5 melanoma. Conditions: 10 µM.
A further test deals with UACC-62 melanoma. The conditions noted are these: 10 µM unless noted.
The next test deals with LOX IMVI melanoma. Conditions: 10 µM.
A further test relates to SK-MEL-28 melanoma. The conditions noted are these: 10 µM.
A further test deals with SK-MEL-2 melanoma. Conditions: 10 µM.
The next test relates to SN12C renal. Conditions: 10 µM.
Another test concerns UO-31 renal. Conditions: 10 µM.
The next test has as its system TK-10 renal. Conditions: 10 µM unless noted.
The next test deals with ACHN renal. Conditions: 10 µM.
The next test has as its system CAKI-1 renal. The conditions noted are these: 10 µM.
The subject of another test is A498 renal. The conditions noted are these: 10 µM.
For another test, the system named is HL-60(TB) leukemia. Conditions: 10 µM.
The test system of the next test is CCRF-CEM leukemia. The conditions noted are these: 10 µM.
In a further test the test system is EKVX NSCLC. Conditions: 10 µM.

As to `Oc1c(Cl)cc(Cl)c2ccccc12.[Cu+2]`, the growth was 99.5% (inactive) in the test on HCT-15 colon; 92.5% (inactive) in the test with HT29 colon; 91% (inactive) with SNB-75 CNS; 121% (inactive) in the test on SNB-19 CNS; 108% (inactive) in the test on U251 CNS; 88.4% (inactive) with PC-3 prostate. Further, the growth was 90.5% (inactive) with SK-MEL-5 melanoma; 109% (inactive) in the test with UACC-62 melanoma; 37.7% (inactive) with LOX IMVI melanoma; 116% (inactive) with SK-MEL-28 melanoma; 86.1% (inactive) with SK-MEL-2 melanoma; 99% (inactive) in the test on SN12C renal. Further, the growth in the test with UO-31 renal is 49% (inactive); in the test on TK-10 renal, 119% (inactive); in the test on ACHN renal, 91.9% (inactive); with CAKI-1 renal it was 96.4% (inactive); in the test with A498 renal, 106% (inactive); with HL-60(TB) leukemia, 92% (inactive). Besides, the growth in the test with CCRF-CEM leukemia is 48.5% (inactive).

For `CCOP(=O)(OCC)/C(C#N)=C/c1ccc(Br)cc1`, the growth is 96.3% (inactive) with HCT-15 colon; 98.2% (inactive) in the test with HT29 colon; 86.6% (inactive) in the test with SNB-75 CNS; 96.8% (inactive) in the test with SNB-19 CNS; 99.3% (inactive) with U251 CNS; 95.9% (inactive) in the test on PC-3 prostate. Also, the growth with SK-MEL-5 melanoma is 108% (inactive); in the test with UACC-62 melanoma, 88.6% (inactive); in the test on LOX IMVI melanoma, 95.5% (inactive); in the test with SK-MEL-28 melanoma, 115% (inactive); in the test on SK-MEL-2 melanoma, 103% (inactive); with EKVX NSCLC, 97.6% (inactive). For the same molecule, the growth is 81.3% (inactive) in the test with UO-31 renal; 104% (inactive) in the test on TK-10 renal; 98.6% (inactive) in the test on ACHN renal; 121% (inactive) with A498 renal; 92.1% (inactive) with HL-60(TB) leukemia; 100% (inactive) in the test on CCRF-CEM leukemia.

Take `O=[N+]([O-])c1cc[n+]([O-])c2ccccc12`: the growth was -23.1% (active) in the test with HCT-15 colon; -31.4% (active) with HT29 colon; -82.2% (active) in the test on SNB-75 CNS; -17.6% (active) in the test with SNB-19 CNS; -26.3% (active) in the test on U251 CNS; -10.8% (active) in the test with PC-3 prostate. The growth in the test with SK-MEL-5 melanoma is -92.5% (active); with UACC-62 melanoma it was -85.2% (active); with LOX IMVI melanoma, -73.7% (active); with SK-MEL-28 melanoma it was -86.9% (active); in the test with SK-MEL-2 melanoma, -56.2% (active); with EKVX NSCLC it was -3.54% (active). Further, the growth was -29.5% (active) in the test on UO-31 renal; -22.6% (active) with TK-10 renal; -42.4% (active) with ACHN renal; -34.7% (active) in the test on A498 renal; -26.9% (active) in the test with HL-60(TB) leukemia; -11.1% (active) in the test on CCRF-CEM leukemia.

Consider `COc1cc(/C=C\[N+](=O)[O-])ccc1O`, for which the growth was -12% (active) and 75.9% (inactive) with HCT-15 colon; 32.3% (inactive) and 90.3% (inactive) with HT29 colon; 93.6% (inactive) and 96.7% (inactive) with SNB-75 CNS; 82.6% (inactive) and 81.2% (inactive) with SNB-19 CNS; 50.1% (inactive) and 64.1% (inactive) in the test with U251 CNS; 97.6% (inactive) and 90.3% (inactive) in the test with PC-3 prostate. Further, the growth in the test with SK-MEL-5 melanoma was 77% (inactive) and 79.3% (inactive); with UACC-62 melanoma, 61.1% (inactive) and 80.2% (inactive); in the test with LOX IMVI melanoma it was -66.1% (active) and 46.7% (inactive); in the test on SK-MEL-28 melanoma, 55.8% (inactive) and 97.3% (inactive); with SK-MEL-2 melanoma, 87.7% (inactive) and 93.5% (inactive); with EKVX NSCLC, 108% (inactive) and 91.7% (inactive). Also, the growth with UO-31 renal is 44.5% (inactive) and 70.1% (inactive); with TK-10 renal it was 23.5% (inactive) and 87.1% (inactive); in the test on ACHN renal, 13.4% (inactive) and 82.9% (inactive); in the test on A498 renal, 97.6% (inactive) and 102% (inactive); in the test with HL-60(TB) leukemia, 9.29% (active) and 48.1% (inactive); with CCRF-CEM leukemia, 6.86% (active) and 70.4% (inactive).

Turning to `O=c1[nH]c2ccccc2n1C1CCN(CCCC(c2ccc(F)cc2)c2ccc(F)cc2)CC1`, the growth in the test with HCT-15 colon is 37.7% (inactive) and -3.08% (active); with HT29 colon, 9.69% (active) and -2.65% (active); in the test on SNB-75 CNS, 77.1% (inactive) and 106% (inactive); with SNB-19 CNS, 77.9% (inactive) and 68.2% (inactive); with U251 CNS it was -1.25% (active) and 17.5% (inactive); with PC-3 prostate, -21.4% (active) and 21.3% (inactive). Besides, the growth in the test on SK-MEL-5 melanoma is 23.6% (inactive) and -86.5% (active); with UACC-62 melanoma, 38.4% (inactive) and 30.3% (inactive); with LOX IMVI melanoma, 15.6% (inactive) and -22.7% (active); in the test with SK-MEL-28 melanoma, 82.2% (inactive) and -53.2% (active); in the test on SK-MEL-2 melanoma, 95.8% (inactive) and 63.6% (inactive); in the test on EKVX NSCLC it was 42.1% (inactive) and 51.4% (inactive). Further, the growth with UO-31 renal was 33.1% (inactive) and 12.5% (inactive); in the test on TK-10 renal, 62.1% (inactive) and 63.3% (inactive); with ACHN renal, 44.4% (inactive); in the test with HL-60(TB) leukemia it was -41.7% (active) and -41.6% (active); with CCRF-CEM leukemia, -0.815% (active) and 31.2% (inactive).

On to `Cc1cc([N+](=O)[O-])c2ccccc2[n+]1[O-]`, for which the growth with HCT-15 colon was -25.7% (active) and -13.2% (active); with HT29 colon it was -24.6% (active) and -48.6% (active); in the test with SNB-75 CNS it was -63.6% (active) and -53.8% (active); with SNB-19 CNS, -4.83% (active) and -14.1% (active); in the test on U251 CNS it was -12.7% (active) and -32.2% (active); in the test on PC-3 prostate it was -10.8% (active) and -56% (active). The growth in the test on SK-MEL-5 melanoma is -84% (active) and -58.2% (active); in the test on UACC-62 melanoma, -55.5% (active) and -86.3% (active); in the test with LOX IMVI melanoma, 7.14% (active) and -48.7% (active); in the test with SK-MEL-28 melanoma, 41.8% (inactive) and 15.2% (inactive); in the test on SK-MEL-2 melanoma, -57.5% (active) and -79.5% (active); in the test on EKVX NSCLC, 89.4% (inactive). Moreover, the growth in the test on SN12C renal is -5.98% (active) and -21.1% (active); in the test on UO-31 renal, -26.7% (active) and -48.8% (active); in the test on TK-10 renal, -31.3% (active) and -29.9% (active); in the test on ACHN renal it was -35.6% (active) and -73.4% (active); in the test with CAKI-1 renal it was 8.17% (active) and -82.2% (active); with HL-60(TB) leukemia it was 41% (inactive) and -30.6% (active). Moreover, in the test with CCRF-CEM leukemia, the growth was 17% (inactive) and -2.8% (active).
